Measurements taken from PubChem BioAssay (EPA / NIEHS).
Inconclusive results are not listed. Activity calls are given as the source filed them. Rule for the calls, unless noted: active = hit-call score of the fitted dose curve at least 0.9, where 1 is the maximum; inconclusive = response in the unintended direction; inactive = score below 0.9.

Key:
[1] = molecular target: Peroxisome proliferator-activated receptor gamma (Homo sapiens) (UniProt P37231); test: OT_PPARg_PPARgSRC1_0480: Odyssey Thera (OT) 8-hour Protein-Complementation Assay for Peroxisome Proliferator-activated Receptor Gamma / SRC-1 Co-activator (AID 2283387);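 note: nuclear to cytoplasmic split Venus YFP fluorescence ratio reporting PPARg SRC-1 interaction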
In short: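 Protein-fragment complementation of split Venus YFP reports PPARg/SRC-1 interaction in HEK293T (transfected 48 h before treatment), exposed 8 h. Readout: N/C fluorescence ratio at 488 nm from imaging, Draq5 for segmentation, positive fit relative to DMSO.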

[2] = molecular target: Peroxisome proliferator-activated receptor gamma (Homo sapiens) (UniProt P37231); test: OT_PPARg_PPARgSRC1_1440: Odyssey Thera (OT) 24-hour Protein-Complementation Assay for Peroxisome Proliferator-activated Receptor Gamma/ SRC-1 Co-activator (AID 2283388);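 note: nuclear to cytoplasmic ratio of reconstituted Venus YFP fluorescence in fixed imaged cells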
In short: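 Readout is the 488 nm N/C fluorescence ratio from fixed, Draq5-stained HEK293T cells after 24 h compound exposure. Cells carried transiently transfected PPARg and SRC-1 fused to Venus fragments, transfected 48 h before treatment.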

[3] = CEETOX_H295R_OHPROG: CeeTox H295R High-throughput Steroidogenesis Assay for OH-Progesterone (OHPROG) (AID 2283435; active = hit-call score of the fitted dose curve at least 0.9, where 1 is the maximum; inactive = score below 0.9); conditions: actives raise or lower the signal
In short: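 H295R adrenal cells prestimulated 48 h with 10 uM forskolin, then exposed 48 h to chemical (0.1% DMSO final). 17alpha-hydroxyprogesterone in medium quantified by HPLC-MS/MS; bidirectional fit versus DMSO, with MTT viability measured in the same wells.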

[4] = CEETOX_H295R_ESTRADIOL: CeeTox H295R High-throughput Steroidogenesis Assay for Estradiol (AID 2283440; active = hit-call score of the fitted dose curve at least 0.9, where 1 is the maximum; inactive = score below 0.9;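 note: estradiol secreted into medium quantified by LC-MS/MS after dansyl derivatisation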); conditions: actives raise or lower the signal
In short: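 Estradiol in spent medium measured by LC-MS/MS after dansyl chloride derivatisation. Forskolin-primed (10 uM, 48 h) human adrenal H295R cells received test chemical 48 h at 0.1% DMSO; concentrations lowered until MTT viability >/=70%.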

[5] = CEETOX_H295R_ESTRONE: CeeTox H295R High-throughput Steroidogenesis Assay for Estrone (AID 2283441; active = hit-call score of the fitted dose curve at least 0.9, where 1 is the maximum; inactive = score below 0.9;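 note: estrone secreted into medium measured by LC-MS/MS after dansyl derivatization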); conditions: actives raise or lower the signal
In short: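 H295R cells prestimulated 48 h with 10 uM forskolin, then exposed 48 h to chemicals in 0.1% DMSO final; estrone in medium extracted with MTBE, dansyl-derivatized, quantified by HPLC-MS/MS; bidirectional fitting versus DMSO, viability by MTT.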

[6] = CEETOX_H295R_11DCORT: CeeTox H295R High-throughput Steroidogenesis Assay for 11-Deoxycortisol (11DCORT) (AID 2283432; active = hit-call score of the fitted dose curve at least 0.9, where 1 is the maximum; inactive = score below 0.9;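 for AC50: 11-deoxycortisol secreted into the medium measured by LC-MS/MS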); conditions: actives raise or lower the signal
In short: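 Human adrenal H295R cells were prestimulated with 10 uM forskolin for 48 h, then exposed to test chemical (0.1% DMSO final) for 48 h. Medium 11-deoxycortisol was quantified by MTBE extraction and HPLC-MS/MS; bidirectional fitting relative to DMSO.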

[7] = CEETOX_H295R_ANDR: CeeTox H295R High-throughput Steroidogenesis Assay for Androstenedione (ANDR) (AID 2283436; active = hit-call score of the fitted dose curve at least 0.9, where 1 is the maximum; inactive = score below 0.9); conditions: actives raise or lower the signal
In short: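 H295R cells, following OECD 456 with minor changes, exposed to chemicals for 48 h. Androstenedione in the medium was quantified by HPLC-MS/MS after MTBE extraction. Fitting was bidirectional versus DMSO; chemicals were diluted until MTT viability was ≥70%.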

[8] = CEETOX_H295R_CORTIC: CeeTox H295R High-throughput Steroidogenesis Assay for Corticosterone (CORTIC) (AID 2283437; active = hit-call score of the fitted dose curve at least 0.9, where 1 is the maximum; inactive = score below 0.9;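 note: corticosterone secreted into medium quantified by mass spectrometry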); conditions: actives raise or lower the signal
In short: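 H295R adrenal cells prestimulated 48 hours with 10 uM forskolin, then exposed 48 hours to chemical in 0.1% DMSO. Corticosterone in medium measured by HPLC-MS/MS after MTBE extraction; MTT viability in the same wells; bidirectional fit versus DMSO.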

[9] = CEETOX_H295R_CORTISOL: CeeTox H295R High-throughput Steroidogenesis Assay for Cortisol (AID 2283438; active = hit-call score of the fitted dose curve at least 0.9, where 1 is the maximum; inactive = score below 0.9;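 note: cortisol secreted into medium quantified by LC-MS/MS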); conditions: actives raise or lower the signal
In short: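 Forskolin-primed H295R cells (10 uM, 48 h) treated 48 h with test chemical in 0.1% DMSO. Cortisol in medium quantified by MTBE extraction and HPLC-MS/MS; bidirectional fit vs DMSO, MTT viability in same wells.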

[10] = CEETOX_H295R_DOC: CeeTox H295R High-throughput Steroidogenesis Assay for DOC (AID 2283439; active = hit-call score of the fitted dose curve at least 0.9, where 1 is the maximum; inactive = score below 0.9); conditions: actives raise or lower the signal
In short: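 H295R cells prestimulated 48 h with 10 uM forskolin, then exposed 48 h to test chemical (0.1% DMSO final). Medium 11-deoxycorticosterone measured by HPLC-MS/MS after MTBE extraction; bidirectional fit vs DMSO, viability checked by MTT in same wells.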

Measured: AC50

Peroxisome proliferator-activated receptor gamma (Homo sapiens), sequence (P37231 whole entry, looked up, the tested form may be a part): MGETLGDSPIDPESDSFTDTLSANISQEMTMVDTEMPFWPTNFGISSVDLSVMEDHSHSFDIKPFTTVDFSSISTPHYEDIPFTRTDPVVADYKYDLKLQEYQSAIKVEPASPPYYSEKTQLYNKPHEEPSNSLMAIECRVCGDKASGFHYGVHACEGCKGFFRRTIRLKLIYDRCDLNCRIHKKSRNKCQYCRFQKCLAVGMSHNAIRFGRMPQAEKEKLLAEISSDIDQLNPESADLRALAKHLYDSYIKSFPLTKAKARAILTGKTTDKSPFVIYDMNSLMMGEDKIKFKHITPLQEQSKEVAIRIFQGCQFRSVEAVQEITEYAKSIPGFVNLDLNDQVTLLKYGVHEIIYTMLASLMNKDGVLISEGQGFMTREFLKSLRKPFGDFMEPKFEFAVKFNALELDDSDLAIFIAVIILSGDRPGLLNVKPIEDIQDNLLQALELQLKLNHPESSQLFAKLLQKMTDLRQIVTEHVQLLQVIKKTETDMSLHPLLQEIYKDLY

O=C(O)c1ccccc1
inactive: [1] | [2]

COCCO
inactive: [1] | [2]

COC(=O)c1ccccc1C(=O)O
inactive: [1] | [2]

N[C@@H](Cc1cc(I)c(Oc2ccc(O)c(I)c2)c(I)c1)C(=O)O
inactive: [1] | [2]

O=C(c1ccccc1)C1CCCCC1
inactive: [1] | [2]

O=C(c1ccc(O)cc1O)c1ccc(O)cc1O
inactive: [1] | [2]

CCCCOC(=O)C(C)Oc1ccc(Oc2ccc(C(F)(F)F)cn2)cc1 (stereo not given)
inactive: [1] | [2]

COC(=O)c1ccc(I)cc1S(=O)(=O)NC(=O)Nc1nc(C)nc(OC)n1
inactive: [1] | [2]

Cc1nn(C)c(Oc2ccccc2)c1C=NOCc1ccc(C(=O)OC(C)(C)C)cc1
inactive: [1] | [2]

CCOC(=O)NCCOc1ccc(Oc2ccccc2)cc1
inactive: [1] | [2]

COC(=O)CSc1cc(N=c2sc(=O)n3n2CCCC3)c(F)cc1Cl
inactive: [1] | [2]

COc1c(Cl)ccc(Cl)c1C(=O)O
inactive: [1] | [2]

CCOC(=O)COc1cc(-n2ncc(C(F)(F)F)c(C)c2=O)c(F)cc1Cl
inactive: [1] | [2]

N#CSCSc1nc2ccccc2s1
inactive: [1] | [2]

CCOC(=O)C(C)Oc1ccc(Oc2nc3ccc(Cl)cc3o2)cc1 (stereo not given)
inactive: [1] | [2]

CCCOC(=O)c1ccc(C(=O)OCCC)nc1
inactive: [1] | [2]

CC(C)CCCCCCc1ccc(O)cc1
inactive: [1] | [2]

CCC(C)OC(=O)N1CCCCC1CCO (stereo not given)
inactive: [1] | [2]

C[C@]12CC[C@@H]3c4ccc(O)cc4C[C@@H](CCCCCCCCCS(=O)CCCC(F)(F)C(F)(F)F)[C@H]3[C@@H]1CC[C@@H]2O (stereo not given in full)
inactive: [1] | [2]

CCCOC(=O)NCCCN(C)C
inactive: [1] | [2]

OB(O)O
inactive: [1] | [2]

CCN(CC)C(=O)c1cccc(C)c1
inactive: [1] | [2]

O=C(O)C1(C(=O)Nc2ccc(Cl)cc2Cl)CC1
inactive: [1] | [2]

CCCN(CCC)c1c([N+](=O)[O-])cc(C(F)(F)F)c(N)c1[N+](=O)[O-]
inactive: [1] | [2]

CCSC(=O)N(CC(C)C)CC(C)C
inactive: [1] | [2]

CC(=O)[C@H]1CC[C@H]2[C@@H]3CCC4=CC(=O)CC[C@]4(C)[C@H]3CC[C@]12C
inactive: [1] | [2] | [3] | [4] | [5]

c1ccc2[nH]c(-c3cscn3)nc2c1
inactive: [1] | [2] | [6] | [3] | [7] | [8] | [9] | [10] | [4] | [5]

CC1(C)C(C=C(Cl)Cl)C1C(=O)OCc1cccc(Oc2ccccc2)c1 (stereo not given)
active: [6] 11.3 µM | [3] 11.1 µM
inactive: [7] | [8] | [9] | [10]

CCCN(CCC)C(=O)SCC
inactive: [1] | [2] | [6] | [3] | [7] | [8] | [9] | [10] | [4] | [5]

CCNc1nc(N)nc(Cl)n1
inactive: [3]

CCCCOCCOCCOCc1cc2c(cc1CCC)OCO2
inactive: [1] | [2] | [3] | [7]

CCN(Cc1c(F)cccc1Cl)c1c([N+](=O)[O-])cc(C(F)(F)F)cc1[N+](=O)[O-]
inactive: [1] | [2] | [4]
active: [3] 15.3 µM | [5] 13.7 µM

CSC(=O)c1cccc2nnsc12
inactive: [1] | [2] | [6] | [7] | [9] | [10]
active: [3] 50 µM | [8] 23 µM

CC(=O)S[C@@H]1CC2=CC(=O)CC[C@]2(C)[C@H]2CC[C@@]3(C)[C@@H](CC[C@@]34CCC(=O)O4)[C@H]12
active: [6] 1.76 µM | [7] 1.63 µM | [9] 1.83 µM
inactive: [1] | [2] | [3] | [8] | [10] | [4] | [5]

S=C(S)NCCNC(=S)S.[Mn+2].[S-]C([S-])=NCCN=C([S-])[S-].[Zn+2]
inactive: [1] | [2] | [6] | [3] | [8] | [9] | [10]

CN(C)C(=O)Nc1ccc(Cl)c(Cl)c1
inactive: [1] | [2] | [6] | [8] | [9] | [10]
active: [3] 42.6 µM | [7] 30.8 µM

C=CCOC(Cn1ccnc1)c1ccc(Cl)cc1Cl (stereo not given)
inactive: [1] | [2] | [8] | [10]
active: [6] 0.775 µM | [3] 0.142 µM | [9] 0.159 µM

CCCCC(CC)CN1C(=O)C2C3C=CC(C3)C2C1=O (stereo not given)
inactive: [1] | [2] | [6] | [3] | [8] | [9] | [10] | [4] | [5]

CCOC(=O)c1ccc(O)cc1
inactive: [8] | [9] | [4] | [5]
active: [6] 85.1 µM | [3] 31 µM | [10] 37.7 µM

Oc1ccc(C(c2ccc(O)cc2)C(Cl)(Cl)Cl)cc1
inactive: [1] | [2] | [8]
active: [6] 2.85 µM | [3] 10 µM | [9] 0.399 µM | [10] 0.207 µM

CCCCOC(=O)[C@@H](C)Oc1ccc(Oc2ccc(C(F)(F)F)cn2)cc1
inactive: [1] | [2] | [6] | [3] | [8] | [9] | [10] | [4] | [5]

CC(C)(c1ccc(O)cc1)c1ccc(O)cc1
inactive: [1] | [2] | [3] | [4] | [5]
active: [7] 3.26 µM [middle of 4 runs]

CCCCCOC(=O)COc1cc(N2C(=O)C3=C(CCCC3)C2=O)c(F)cc1Cl
inactive: [1] | [2] | [6] | [3] | [8] | [9] | [10] | [4] | [5]

CCOC(=O)C(C)Oc1ccc(Oc2cnc3cc(Cl)ccc3n2)cc1 (stereo not given)
inactive: [1] | [2] | [6] | [3] | [8] | [9] | [10]

O=C(Nc1ccc([N+](=O)[O-])cc1Cl)c1cc(Cl)ccc1O
inactive: [1] | [2] | [6] | [3] | [8] | [9] | [10] | [4] | [5]

C#C[C@]1(O)CC[C@H]2[C@@H]3CCC4=CC(=O)CC[C@@H]4[C@H]3CC[C@@]21CC
active: [9] 2.4 µM
inactive: [1] | [2] | [6] | [3] | [8] | [10]

C#CCOC(=O)[C@@H](C)Oc1ccc(Oc2ncc(Cl)cc2F)cc1
active: [6] 9.92 µM | [3] 9.84 µM | [10] 6.87 µM
inactive: [1] | [2] | [8] | [9] | [4] | [5]

CC(C)(C)[C@@H](O)[C@@H](Cc1ccc(Cl)cc1)n1cncn1
active: [9] 5 µM
inactive: [1] | [2] | [6] | [3] | [8] | [10]

S=C([S-])NCCNC(=S)[S-].[Mn+2]
inactive: [1] | [2] | [6] | [3] | [8] | [9] | [10]

c1ccc(Nc2ccccc2)cc1
inactive: [1] | [2] | [3]

C[C@]12C[C@H](O)[C@H]3[C@@H](CCC4=CC(=O)CC[C@@]43C)[C@@H]1CC[C@@H]2C(=O)CO
inactive: [1] | [2] | [9] | [10] | [5]
active: [6] 34.4 µM | [3] 72.2 µM | [8] 1.04 µM
